Sampled rows, rich in hits. Any-hit rate of the full collection: about 3.8%.
FGF22 binding = shifts melting point of recombinant human FGF22; Q9HCT0; recombinant FGF22 thermal shift, SYPRO orange fluorescence; percent of sucrose octasulfate shift, DMSO zero; activity (Tm shift, normalised), % at 9.99 µM; actives 1.5% (n = 340,000);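 active = mean Tm shift, scaled 0 neutral to 100 positive control, at about 1.3% or above, every replicate too, limit read from the data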
ADAM17 inh = inhibitors of human ADAM17; inhibition, % at 6.95 µM; recombinant ADAM17, EDANS/DABCYL FRET peptide cleavage; P78536; actives 0.83% (n = 370,000);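 active = inhibition above the mean of compounds lying between control limits plus 3 SD, set per campaign, cut at about 8.5% in these data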;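 also: 0% = DMSO-only wells as the low control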
proKLK7 act = proKLK7 (human) activation, primary screen | P49862 | AID 652039 | purified proKLK7, EDANS-DABCYL substrate fluorescence; 100% is mature enzyme control, 0% vehicle | activation, % at 7 µM | actives 0.9% (n = 370,000);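 active = activation above the mean of all tested compounds plus 3 SD, computed per campaign excluding outliers beyond control limits, cut at about 13% in these data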
ADAM10 inh = inhibitors of human ADAM10; inhibition, % at 7 µM; O14672; actives 0.62% (n = 370,000); recombinant ADAM10, EDANS/DABCYL FRET peptide cleavage, 3 h;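 active = inhibition above a per-campaign cutoff equal to the mean of compounds falling between control-based bounds plus 3 SD, cut at about 20% in these data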;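 also: 0% = DMSO wells while the 100% control is not disclosed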
Target sequence (O14672 214-748 limits assumed): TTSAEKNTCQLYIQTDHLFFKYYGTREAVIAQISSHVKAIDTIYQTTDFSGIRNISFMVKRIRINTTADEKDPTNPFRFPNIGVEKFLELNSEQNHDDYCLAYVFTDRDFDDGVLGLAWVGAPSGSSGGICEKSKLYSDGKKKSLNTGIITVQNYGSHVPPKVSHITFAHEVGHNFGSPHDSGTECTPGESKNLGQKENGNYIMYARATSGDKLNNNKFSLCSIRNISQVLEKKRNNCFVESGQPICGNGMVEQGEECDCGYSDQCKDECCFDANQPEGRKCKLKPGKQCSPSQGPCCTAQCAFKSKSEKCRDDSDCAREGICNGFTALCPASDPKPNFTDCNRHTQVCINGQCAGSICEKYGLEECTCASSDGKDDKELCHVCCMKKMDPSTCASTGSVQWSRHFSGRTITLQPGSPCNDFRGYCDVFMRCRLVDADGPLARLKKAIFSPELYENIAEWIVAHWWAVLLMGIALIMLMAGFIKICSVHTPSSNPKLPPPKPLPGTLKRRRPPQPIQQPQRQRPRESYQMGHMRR
rRNA inh HTS = inhibits bacterial ribosomal RNA function over humanized ribosomes; E. coli WT GFP vs humanized-ribosome RFP mutants, fluorescence, 24 h; stronger effect = lower value; DMSO median 0, no signal -100; GFP signal change (wild-type ribosome), % (concentration not given with the values); actives 1.6% (n = 350,000);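 active = significant combined selectivity score with lowered wild-type GFP, culture density cut under 30%, mutant RFP and density less affected; inactive = any of these conditions unmet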
ADAM10 confirm = confirmation of inhibitors of human ADAM10; shares compounds with ADAM10 inh; ADAM10 QFRET peptide cleavage, EDANS fluorescence; inhibition, % at 6.95 µM; actives 1% (n = 2,100);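 active = inhibition above about 20% chosen separately for each screening run, limit read from the data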;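 also: 0% = DMSO wells and 100% = marimastat wells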
ADAM17 counter = inhibits human ADAM17 in ADAM10 exosite counter-screen. shares compounds with ADAM10 inh. ADAM17 QFRET peptide cleavage, EDANS fluorescence. inhibition, % at 6.95 µM. actives 0.5% (n = 2,100). AID 743214;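 active = mean triplicate inhibition above the solvent-only control wells' mean plus 3 SD, cut at about 12% in these data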;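 also: 0% = DMSO wells and 100% = marimastat wells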
* hit, by the source's call; nt = no result shown.

SMILES | FGF22 binding | ADAM17 inh | proKLK7 act | ADAM10 inh | rRNA inh HTS | ADAM10 confirm | ADAM17 counter
Cc1ccc(S(=O)(=O)N[C@H]2C=C[C@@H](CC(=O)N3CCN(c4ccccc4)CC3)O[C@@H]2CO)cc1 | 0 | nt | nt | nt | -4 | nt | nt
O=C(O)c1ccc(C#Cc2cccc(F)c2)cn1 | nt | -3 | 0 | 26* | nt | 1 | 1
N#CCC(CNc1ncc(C(F)(F)F)cc1Cl)OC(=O)c1c(F)cccc1F (stereo unspecified) | nt | 8 | 0 | 11 | nt | nt | nt
CCCN(CCC)S(=O)(=O)c1ccc(C(=O)NCc2n[nH]c(=S)n2-c2ccc(Cl)c(Cl)c2)cc1 | 0 | 6 | 0 | 24* | -9 | 1 | 1
Cc1noc(C)c1C(c1ccccc1)S(=O)(=O)c1ccccc1 (stereo unspecified) | nt | 0 | 0 | 17 | nt | nt | nt
CCCC1(C)SC(NC(C)=O)=NN1C(C)=O (stereo unspecified) | nt | -3 | 0 | 14 | nt | nt | nt
CC(C)Cc1ccc(C(C)C(=O)Nc2ccc(O)cc2)cc1 (stereo unspecified) | 0 | 5 | 0 | 21* | -27 | 1 | 1
COC(c1ccccc1)c1nnc(CCC(=O)NC2CCCCC2)o1 (stereo unspecified) | 1 | 0 | -1 | 3 | 17 | nt | nt
COc1ccc(NC(=O)Nc2ccc3c(c2)C(=O)N([C@H](C)CO)C[C@H](C)[C@H](CN(C)C(=O)Nc2ccccc2)OCCCC[C@H](C)O3)cc1 | 1 | nt | nt | nt | 2 | nt | nt
COc1ccc([C@@H]2CC=CC[C@@H](C)Oc3ccccc3C(=O)N(C)[C@@H](C)C(=O)N2)c(OC)c1 (mixture of isomers) | nt | nt | nt | nt | 0 | nt | nt
O=C(C[C@@H]1CC[C@H]2[C@@H](COC[C@@H](O)CN2S(=O)(=O)c2cccc(Cl)c2)O1)NCCCN1CCOCC1 | 0 | nt | nt | nt | 2 | nt | nt
COc1ccc(N/N=C(\C#N)C(N)=O)cc1 | 0 | 1 | 0 | 0 | 9 | nt | nt
COc1ccc(NS(=O)(=O)c2cccc(N3CC(O)=C(c4ccccc4)C3=N)c2)cc1 | 1 | -1 | 0 | 65* | 1 | 2 | 0
Cn1cccc1/C=N/NC(=O)c1cc2ccccc2cc1O | 0 | 1 | -3 | 23* | 0 | 8 | 5
COc1ccc2c(c1)OC[C@H]1[C@H]2N2C(=O)CN(Cc3ccc(C)cc3)C(=O)[C@@]2(C)[C@H]1c1ccccc1 | 0 | 2 | -1 | 20* | 16 | 6 | 2
O=C(C[C@@H]1CC[C@H](NC(=O)CN2CCOCC2)[C@H](CO)O1)NCc1cccc(F)c1 | 1 | nt | nt | nt | 8 | nt | nt
COc1ccccc1CCC(=O)N(C)CC(=O)Nc1ccc(Cl)c(C(F)(F)F)c1 | 0 | 5 | 0 | 22* | -10 | 2 | 1
Cn1c(N/N=C/c2cccs2)nc2c1c(=O)n(Cc1ccccc1)c(=O)n2C | nt | 5 | -1 | 26* | nt | 9 | 5
O=C(Nc1ccc(Cl)c(Cl)c1)N[C@H]1CC[C@H](CCn2cc(C3CCCCC3)nn2)O[C@@H]1CO | 0 | nt | nt | nt | -34 | nt | nt
COc1ccccc1NS(=O)(=O)c1cccc(NC(=O)Nc2ccc(Cl)cc2)c1 | 0 | 26* | 0 | 56* | -32 | 12 | 3
COc1ccc(CN(C)C[C@H]2Oc3ccc(NC(=O)NC(C)C)cc3C(=O)N([C@H](C)CO)C[C@@H]2C)cc1 | 1 | nt | nt | nt | 1 | nt | nt
CCOC(=O)CCC(=O)Nc1cc(S(=O)(=O)N2CCOCC2)ccc1N1CCCCC1 | 0 | -1 | 0 | 22* | 1 | 0 | 0
COc1ccc2nc(SCC(=O)Nc3ccc(S(=O)(=O)N4CCCC4)cc3)c(C#N)cc2c1 | nt | -4 | -23 | 72* | nt | 20* | 10
NC(=O)C(c1ccc(Cl)cc1)c1ccc(Sc2ccc(Cl)cc2)nn1 (stereo unspecified) | nt | 4 | 0 | 23* | nt | 4 | 1
O=C(C[C@H]1C[C@H]2c3cc(NC(=O)NC4CCCC4)ccc3O[C@H]2[C@H](CO)O1)NCc1ccc(-c2ccccc2)cc1 | 0 | nt | nt | nt | 1 | nt | nt
C[C@@H]1CN([C@H](C)CO)C(=O)c2cc(NS(=O)(=O)c3ccc(Cl)cc3)ccc2O[C@@H](C)CCCCO[C@H]1CN(C)C(=O)Nc1ccccc1 | 0 | nt | nt | nt | -1 | nt | nt

Screens deposited in PubChem by several laboratories.
